The record followed here is PubChem BioAssay (Tox21).

Each structure is given as a SMILES string. Inconclusive results are not listed. Where a call stands in place of a potency, no number is given. Activity calls are given as the source filed them. Unless noted, calls come from the whole dose curve.

Test system in the first test: not listed separately
Put plainly: qHTS assay to identify small molecule antagonists of the thyroid receptor (TR) signaling pathway (AID 743065; active = well fitted inhibition curve with a large enough effect in the repeat runs; note: nearly all actives have a fitted effect of over 55% in size). To be noted: GH3.TRE-Luc, T3-stimulated luciferase inhibition, 23.5 h; series mostly up to 70.3 µM. Put shortly:
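GH3.TRE-Luc rat pituitary cells carrying two TR response elements driving luciferase were plated for 4 h, given compound plus 1 nM T3 (final), and incubated 23.5 h at 37 C. ONE-Glo luminescence measured reporter inhibition; CellTiter-Fluor fluorescence tracked cytotoxicity.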
(qHTS replaces the single test concentration by a dilution series.)
With `COC(=O)/C=C(\C)CCC=C(C)C`, the Potency entry is “inactive”.

For `CNC(C)=O`, the Potency result is “inactive”.

For `CC(=O)c1ccc2ccc3ccccc3c2c1`, the Potency result is “inactive”.

In the case of `CCN1CCN(C(=O)N[C@@H](C(=O)N[C@@H]2C(=O)N3[C@@H]2SC(C)(C)[C@H]3C(=O)O)c2ccccc2)C(=O)C1=O`, the Potency result is “inactive”.

Regarding `Cc1ccc(O)c([N+](=O)[O-])c1`, the Potency entry was “inactive”.

For the compound `CC(C)(C)C(=O)CC(=O)C(C)(C)C`, the Potency result was “inactive”.

With `CC(=O)Nc1ccc(OCCOCCOc2ccc(NC(C)=O)cc2)cc1`, the Potency entry is “inactive”.

With `Cc1ccc(NC(N)=O)cc1`, the Potency result is “inactive”.

Take `CC(C)(C)c1ccc(N)cc1`: the Potency result is “inactive”.

`NS(=O)(=O)c1cc2c(cc1C(F)(F)F)NCNS2(=O)=O`: the Potency entry is “inactive”.

On to `Clc1cc(Cl)c(Cl)c(Cl)c1Cl`, for which the Potency entry was “inactive”.

As to `CC(CC(=O)Cl)CC(C)(C)C` (stereo unspecified), the Potency entry is “inactive”.

On to `NNC(=O)CCCCC(=O)NN`, for which the Potency result is “inactive”.

For `COCCCOc1cc(C[C@@H](C[C@H](N)[C@@H](O)C[C@H](C(=O)NCC(C)(C)C(N)=O)C(C)C)C(C)C)ccc1OC`, the Potency entry was “inactive”.

For the compound `CCCCS`, the Potency entry was “inactive”.

Take `C[Si](C)(C)O[Si](O)(O)O`: the Potency result was “inactive”.

Turning to `C/C=C(\C)C=O`, the Potency entry is “inactive”.

With `O=C(O)Cc1c(Cl)ccc(Cl)c1Cl`, the Potency entry was “inactive”.

Take `CCCCCCCCCCCBr`: the Potency entry is “inactive”.

In the case of `CCc1ccc(CC)cc1`, the Potency entry was “inactive”.

With `CCCCCCCCCCCCCCCCN(C)C`, the activity, negative = inhibition is 0.216% [at 8.44 µM] (inactive).

`CC(C)(O)c1ccc(C(C)(C)O)cc1`: the Potency result is “inactive”.

With `O=C(OOC(=O)c1ccccc1)c1ccccc1`, the Potency entry is “inactive”.

Take `Cc1cc(C)c(C)c(C)c1`: the Potency entry was “inactive”.

On to `CCO[Si](CC(C)C)(OCC)OCC`, for which the Potency entry is “inactive”.

Turning to `CC(CN1CC(=O)NC(=O)C1)N1CC(=O)NC(=O)C1` (stereo unspecified), the Potency result is “inactive”.

For `Cc1ccc(Br)cc1`, the Potency result is “inactive”.

Consider `CC(=O)OC/C=C(/C)CCC=C(C)C`, for which the Potency entry is “inactive”.

Regarding `CCCCCCCCCCCCCCBr`, the Potency entry was “inactive”.

For the compound `NCC1CCC(C(=O)Oc2ccc(CCC(=O)O)cc2)CC1` (stereo unspecified), the Potency result is “inactive”.

Consider `C[C@@H]1CC[C@@]2(OC1)O[C@H]1C[C@H]3[C@@H]4CC[C@H]5C[C@@H](O)CC[C@]5(C)[C@H]4CC(=O)[C@]3(C)[C@H]1[C@@H]2C`, for which the Potency result is “inactive”.

With `C=COCCCCO`, the Potency result is “inactive”.

Regarding `CN(C)c1ccncc1`, the Potency entry is “inactive”.

`Cc1cc(C)c(N)c(Cl)c1`: the Potency entry was “inactive”.

Consider `CC(C)CC(O)Cc1ccccc1` (stereo unspecified), for which the Potency entry was “inactive”.

`O=C(O)/C=C(\CC(=O)O)C(=O)O`: the Potency entry is “inactive”.

As to `COCc1nnc(-c2ccc[n+]([O-])c2)n1-c1c(Cl)c(Cl)cc2[nH]c(=O)c(=O)[nH]c12`, the Potency result was “inactive”.

With `Cc1ccc(N)nc1`, the Potency result was “inactive”.

A further test deals with thyroid hormone receptor (rat, GH3 cells). Description: qHTS assay to identify small molecule agonists of the thyroid receptor (TR) signaling pathway (AID 743066). To be noted: GH3.TRE-Luc cells, TR agonist luciferase, 24 h; series mostly up to 83.9 µM.
`COC(=O)/C=C(\C)CCC=C(C)C`: the Potency result was “inactive”.

Turning to `CNC(C)=O`, the Potency result is “inactive”.

With `CC(=O)c1ccc2ccc3ccccc3c2c1`, the Potency entry was “inactive”.

As to `CCN1CCN(C(=O)N[C@@H](C(=O)N[C@@H]2C(=O)N3[C@@H]2SC(C)(C)[C@H]3C(=O)O)c2ccccc2)C(=O)C1=O`, the Potency entry is “inactive”.

Regarding `Cc1ccc(O)c([N+](=O)[O-])c1`, the Potency entry is “inactive”.

As for `CC(C)(C)C(=O)CC(=O)C(C)(C)C`, the Potency result is “inactive”.

Regarding `CC(=O)Nc1ccc(OCCOCCOc2ccc(NC(C)=O)cc2)cc1`, the Potency result is “inactive”.

On to `Cc1ccc(NC(N)=O)cc1`, for which the Potency result is “inactive”.

`CC(C)(C)c1ccc(N)cc1`: the Potency entry was “inactive”.

As to `NS(=O)(=O)c1cc2c(cc1C(F)(F)F)NCNS2(=O)=O`, the Potency result is “inactive”.

For `Clc1cc(Cl)c(Cl)c(Cl)c1Cl`, the Potency entry was “inactive”.

Consider `CC(CC(=O)Cl)CC(C)(C)C` (stereo unspecified), for which the Potency result is “inactive”.

On to `NNC(=O)CCCCC(=O)NN`, for which the Potency result was “inactive”.

On to `COCCCOc1cc(C[C@@H](C[C@H](N)[C@@H](O)C[C@H](C(=O)NCC(C)(C)C(N)=O)C(C)C)C(C)C)ccc1OC`, for which the Potency entry was “inactive”.

On to `CCCCS`, for which the Potency result was “inactive”.

On to `C[Si](C)(C)O[Si](O)(O)O`, for which the Potency entry was “inactive”.

On to `C/C=C(\C)C=O`, for which the Potency entry was “inactive”.

`O=C(O)Cc1c(Cl)ccc(Cl)c1Cl`: the Potency entry was “inactive”.

With `CCCCCCCCCCCBr`, the Potency entry is “inactive”.

In the case of `CCc1ccc(CC)cc1`, the Potency entry is “inactive”.

Take `CCCCCCCCCCCCCCCCN(C)C`: the activation is 0.259% [at 8.08 µM] (inactive).

For the compound `CC(C)(O)c1ccc(C(C)(C)O)cc1`, the Potency result was “inactive”.

As to `O=C(OOC(=O)c1ccccc1)c1ccccc1`, the Potency entry is “inactive”.

With `Cc1cc(C)c(C)c(C)c1`, the Potency entry was “inactive”.

Regarding `CCO[Si](CC(C)C)(OCC)OCC`, the Potency entry was “inactive”.

For the compound `CC(CN1CC(=O)NC(=O)C1)N1CC(=O)NC(=O)C1` (stereo unspecified), the Potency result was “inactive”.

Turning to `Cc1ccc(Br)cc1`, the Potency result was “inactive”.

As to `CC(=O)OC/C=C(/C)CCC=C(C)C`, the Potency entry is “inactive”.

Regarding `CCCCCCCCCCCCCCBr`, the Potency result is “inactive”.

For `NCC1CCC(C(=O)Oc2ccc(CCC(=O)O)cc2)CC1` (stereo unspecified), the Potency result is “inactive”.

Regarding `C[C@@H]1CC[C@@]2(OC1)O[C@H]1C[C@H]3[C@@H]4CC[C@H]5C[C@@H](O)CC[C@]5(C)[C@H]4CC(=O)[C@]3(C)[C@H]1[C@@H]2C`, the Potency entry was “inactive”.

Regarding `C=COCCCCO`, the Potency entry is “inactive”.

With `CN(C)c1ccncc1`, the Potency result is “inactive”.

`Cc1cc(C)c(N)c(Cl)c1`: the Potency result is “inactive”.

As to `CC(C)CC(O)Cc1ccccc1` (stereo unspecified), the Potency entry is “inactive”.

For the compound `O=C(O)/C=C(\CC(=O)O)C(=O)O`, the Potency entry is “inactive”.

Take `COCc1nnc(-c2ccc[n+]([O-])c2)n1-c1c(Cl)c(Cl)cc2[nH]c(=O)c(=O)[nH]c12`: the Potency entry is “inactive”.

As for `Cc1ccc(N)nc1`, the Potency result was “inactive”.
